Results: PubChem BioAssay (Tox21)
Values joined by “and” are separate entries in the source; they are usually repeats but may differ in a detail not shown here. Identical values can stand only once. Records with an inconclusive call do not appear. Active and inactive are the calls of the source. Unless noted, calls follow the shape of the dose curve; as a rule, active = well fitted curve in the direction sought with a large enough effect in the repeat runs; inconclusive = weak or mixed curves; inactive = no such curve, though single readings can be large; an effect the other way counts as inactive or inconclusive.

Assays:
[1] = qHTS assay for small molecules that induce genotoxicity in human embryonic kidney cells expressing luciferase-tagged ATAD5 (AID 651632); also: nearly all actives have a fitted effect of over 15% in size; also: potency is read from the fitted curve at half-maximal effect
Method in brief: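 Reporter cells (HEK293T) express luciferase-tagged ATAD5, a protein that accumulates after DNA damage. Treat 16 hr at 37C/5% CO2, add Amplite, wait 30 min at RT, and read luminescence.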

[2] = qHTS assay for small molecule agonists of the p53 signaling pathway - cell viability (AID 651633; calls by dose curve; also: nearly all actives have a fitted effect of over 30% in size; also: potency is read from the fitted curve at half-maximal effect)
Method in brief: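 p53RE-bla cells were treated with compound for 16 hours at 37 C. Cytotoxicity was then measured as CellTiter-Glo luminescence after 30 min at room temperature.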

[3] = qHTS assay for small molecule disruptors of the mitochondrial membrane potential (AID 720635); also: potency is read from the fitted curve at half-maximal effect
Method in brief: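 HepG2 cells exposed to compound 1 hr at 37C, then Mito-MPS dye 30 min. Ratio read of aggregate (540/590 nm) versus monomer (490/535 nm) fluorescence.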

[4] = qHTS assay to test for compound auto fluorescence at 590 nm (red) in HepG2 cells (AID 720674); also: % is scaled to controls: 0 for no effect and ±100 for the full control effect
Method in brief: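 Fluorescence at 590 nm emission following 540 nm excitation was recorded from HepG2 wells one hour after compound transfer, with DMSO-only wells as vehicle and Rose Bengal sodium equivalency as the scale.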

[5] = qHTS assay to test for compound auto fluorescence at 535 nm (green) in HepG2 cells (AID 720675); also: % is scaled to controls: 0 for no effect and ±100 for the full control effect
[6] = qHTS assay to test for compound auto fluorescence at 460 nm (blue) in HEK293 cells (AID 720678); also: % is scaled to controls: 0 for no effect and ±100 for the full control effect
Method in brief: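 Intrinsic compound fluorescence is recorded in live HEK293 cultures after overnight incubation at 37C, 5% CO2, using excitation 405 nm and emission 460 nm. Values are referenced to triamterene.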

[7] = qHTS assay to test for compound auto fluorescence at 590 nm (red) in HEK293 cells (AID 720679); also: % is scaled to controls: 0 for no effect and ±100 for the full control effect
Method in brief: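 Red autofluorescence, HEK293 cells: 2,000 cells/well; attach 4-5 hr 37C; add 23 nL cpd or DMSO; incubate o/n 37C 5% CO2; read Ex540/Em590; Rose Bengal sodium reference.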

[8] = qHTS assay to test for compound auto fluorescence at 535 nm (green) in HEK293 cells (AID 720680); also: % is scaled to controls: 0 for no effect and ±100 for the full control effect
[9] = qHTS assay to test for compound auto fluorescence at 460 nm (blue) in HEK293 cell free culture (AID 720681); also: % is scaled to controls: 0 for no effect and ±100 for the full control effect
Method in brief: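 Compounds were added to cell-free DMEM with 10% FBS and fluorescence read directly. The blue channel used 405 nm excitation and 460 nm emission, with triamterene as the reference fluorophore.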

[10] = qHTS assay to test for compound auto fluorescence at 535 nm (green) in HEK293 cell free culture (AID 720682); also: % is scaled to controls: 0 for no effect and ±100 for the full control effect
Method in brief: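 Read-out: 485/535 nm fluorescence intensity, calibrated against fluorescein. Medium only (DMEM + 10% FBS, no cells); test compound or DMSO vehicle added by pintool before plate reading.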

[11] = qHTS assay to test for compound auto fluorescence at 590 nm (red) in HEK293 cell free culture (AID 720683); also: % is scaled to controls: 0 for no effect and ±100 for the full control effect
Method in brief: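 Cell-free wells of DMEM with 10% FBS received compound, and intrinsic fluorescence was read at excitation/emission 540/590 nm. Values expressed as equivalence to Rose Bengal sodium.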

[12] = qHTS assay to test for compound auto fluorescence at 590 nm (red) in HepG2 cell free culture (AID 720684); also: % is scaled to controls: 0 for no effect and ±100 for the full control effect
Method in brief: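 Compound was pinned into wells holding MEM with 10% FBS and no cells, and red fluorescence was read at Ex/Em 540/590 nm. Signal is expressed as auto fluorescence equivalency relative to Rose Bengal sodium.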

[13] = qHTS assay to test for compound auto fluorescence at 460 nm (blue) in HepG2 cell free culture (AID 720685); also: % is scaled to controls: 0 for no effect and ±100 for the full control effect
Method in brief: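 Compound (23 nL) or DMSO pinned into cell-free MEM with 10% FBS; blue fluorescence read at 405/460 nm excitation/emission, expressed as auto-fluorescence equivalency to triamterene.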

[14] = qHTS assay to test for compound auto fluorescence at 535 nm (green) in HepG2 cell free culture (AID 720686); also: % is scaled to controls: 0 for no effect and ±100 for the full control effect
[15] = qHTS assay to test for compound auto fluorescence at 460 nm (blue) in HepG2 cells (AID 720687); also: % is scaled to controls: 0 for no effect and ±100 for the full control effect
Method in brief: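 HepG2 cells in MEM with 10% FBS, attached overnight at 37 C, were exposed to compound or DMSO for 1 hr at 37 C, 5% CO2. Blue fluorescence was read at 405/460 nm, with triamterene as reference fluorophore.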

[16] = target: Glucocorticoid receptor (Homo sapiens) (UniProt P04150); assay: qHTS assay to identify small molecule agonists of the glucocorticoid receptor (GR) signaling pathway (AID 720691; active = well fitted activation curve with a large enough effect in the signal ratio in the repeat runs, not every such curve was filed as active; the % refers to the signal ratio; also: % is scaled to controls: 0 for no effect and ±100 for the full control effect); conditions: GR-bla HeLa, beta-lactamase reporter ratio, 18 h; activation: at 62.4 µM (top of the series)
Chain of Glucocorticoid receptor (Homo sapiens) (P04150 whole entry, looked up): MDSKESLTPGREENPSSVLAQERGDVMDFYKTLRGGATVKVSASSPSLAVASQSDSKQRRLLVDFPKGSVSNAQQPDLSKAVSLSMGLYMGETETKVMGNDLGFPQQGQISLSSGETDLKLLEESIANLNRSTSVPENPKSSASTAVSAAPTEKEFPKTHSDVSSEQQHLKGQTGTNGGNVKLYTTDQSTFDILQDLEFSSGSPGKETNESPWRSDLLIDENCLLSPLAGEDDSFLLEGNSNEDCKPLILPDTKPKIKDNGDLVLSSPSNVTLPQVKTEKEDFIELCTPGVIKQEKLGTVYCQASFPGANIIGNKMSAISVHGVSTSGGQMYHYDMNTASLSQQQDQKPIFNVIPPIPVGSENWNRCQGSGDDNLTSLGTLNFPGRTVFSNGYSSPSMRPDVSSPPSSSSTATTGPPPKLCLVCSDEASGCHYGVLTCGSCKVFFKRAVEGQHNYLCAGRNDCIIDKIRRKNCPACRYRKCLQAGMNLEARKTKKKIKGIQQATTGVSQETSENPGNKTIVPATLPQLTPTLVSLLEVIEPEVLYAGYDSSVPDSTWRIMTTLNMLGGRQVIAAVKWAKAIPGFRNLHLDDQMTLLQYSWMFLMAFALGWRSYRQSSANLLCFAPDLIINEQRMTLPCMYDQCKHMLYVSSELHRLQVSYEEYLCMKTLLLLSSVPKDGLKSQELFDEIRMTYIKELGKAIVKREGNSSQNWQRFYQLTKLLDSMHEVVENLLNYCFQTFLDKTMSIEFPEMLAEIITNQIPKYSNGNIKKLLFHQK
Method in brief: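 Reporter read-out: fluorescence intensity following 2 h room-temperature LiveBLAzer B/G FRET substrate loading. Prior step: GR-bla HeLa cells held 4 h, then treated 18 h at 37 C.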

[17] = qHTS assay for small molecule disruptors of the mitochondrial membrane potential - cell viability (AID 720634; calls by dose curve; also: nearly all actives have a fitted effect of over 20% in size; also: potency is read from the fitted curve at half-maximal effect)
Method in brief: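 Measuring cytotoxicity alongside mitochondrial potential, the screen quantified ATP by luminescence in HepG2 cells after 1 hr compound incubation and a 30 min room-temperature CellTiter-Glo step.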

[18] = target: Glucocorticoid receptor (Homo sapiens) (UniProt P04150); assay: qHTS assay to identify small molecule antagonists of the glucocorticoid receptor (GR) signaling pathway (AID 720692; active = well fitted inhibition curve with a large enough effect in the signal ratio in the repeat runs, not every such curve was filed as active; the % refers to the signal ratio; also: potency is read from the fitted curve at half-maximal effect)
Method in brief: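 Dexamethasone (5 nM final) stimulated a stably integrated GRE-beta-lactamase reporter in HeLa cells during 18 h co-incubation with compounds; signal was quantified as fluorescence intensity of B/G FRET substrate after 2 h.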

[19] = qHTS assay for small molecules that induce genotoxicity in human embryonic kidney cells expressing luciferase-tagged ATAD5 - cell viability (AID 651634; calls by dose curve; also: nearly all actives have a fitted effect of over 25% in size; also: potency is read from the fitted curve at half-maximal effect)
Method in brief: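 Seeding of 2,000 HEK293T ATAD5-luciferase cells per well preceded pin-tool compound transfer. Plates sat 15.5 hr at 37C under 5% CO2, then fluorescence was read after 30 min with CellTiter-Fluor.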

CN(C)c1ccc(N=NS(=O)(=O)O)cc1
inactive: Potency [1] | Potency [2] | Potency [4] | Potency [5] | Potency [6] | Potency [7] | Potency [8] | Potency [9] | Potency [10] | Potency [11] | Potency [12] | Potency [13] | Potency [14] | Potency [15] | Potency [16]
active: Potency [3] 2.17 µM

C=C[C@](C)(O)CC[C@@H]1[C@@]2(C)CCCC(C)(C)[C@@H]2CC[C@@]1(C)O
inactive: Potency [1] | Potency [4] | Potency [5] | Potency [7] | Potency [8] | Potency [9] | Potency [10] | Potency [11] | Potency [12] | Potency [13] | Potency [14] | Potency [15]
active: Potency [2] 61.1 µM | Potency [3] 43.3 µM

O=C1NC2CCCCN2C12CCN(CCCN1c3ccccc3CCc3ccc(Cl)cc31)CC2 (stereo unspecified)
active: Potency [18] 23.9 µM
inactive: Potency [1] | Potency [2] | Potency [17] | Potency [3] | Potency [4] | Potency [5] | Potency [6] | Potency [7] | Potency [8] | Potency [9] | Potency [10] | Potency [11] | Potency [12] | Potency [13] | Potency [14] | Potency [15] | Potency [16]

CCN1CCN(c2cc(-c3ccc(F)cc3)c3c(n2)CCCCCC3)CC1
inactive: Potency [1] | Potency [19] | Potency [17] | Potency [3] | Potency [4] | Potency [5] | Potency [7] | Potency [8] | Potency [10] | Potency [11] | Potency [12] | Potency [13] | Potency [14] | Potency [15] | Potency [16]

CC(C)OC(=O)c1cc(C(=O)OC(C)C)cc([N+](=O)[O-])c1
inactive: Potency [1] | Potency [2] | Potency [19] | Potency [4] | Potency [5] | Potency [6] | Potency [7] | Potency [8] | Potency [10] | Potency [11] | Potency [12] | Potency [13] | Potency [14] | Potency [15] | Potency [16]

CC(C)(C)CC(C)(C)c1ccccc1O
active: Potency [2] 43.5 µM | Potency [17] 27.4 µM | Potency [3] 2.18 µM
inactive: Potency [1] | Potency [4] | Potency [5] | Potency [6] | Potency [7] | Potency [8] | Potency [9] | Potency [10] | Potency [11] | Potency [12] | Potency [13] | Potency [14] | Potency [15]

CCN=C1C=CC(=C(c2ccc(N(CC)CC)cc2)c2ccc(N(CC)CC)cc2)c2ccccc21
inactive: Potency [1] | Potency [4] | Potency [6] | Potency [7] | Potency [8] | Potency [9] | Potency [10] | Potency [11] | Potency [12] | Potency [13] | Potency [14] | Potency [15]
active: Potency [2] 30.5 µM | Potency [19] 34.2 µM | Potency [3] 0.0076 µM

C[C@@]12C(=O)OC(=O)[C@]1(C)C1CCC2O1
inactive: Potency [17] | fluorescence, relative to Rose Bengal [4] 0.463% [at 18.6 µM] | fluorescence, % of triamterene [6] -0.421% [at 18.6 µM] | fluorescence, % of fluorescent control [7] -0.0987% [at 18.6 µM] | fluorescence, % of fluorescein [8] 0.0141% [at 18.6 µM] | fluorescence, % of fluorescent control [9] -0.101% [at 18.6 µM] | activity change [10] -0.057% [at 18.6 µM, stronger effect = higher value] | fluorescence, % of fluorescent control [11] 0.092% [at 18.6 µM] | fluorescence, % of Rose Bengal [12] -0.0041% [at 18.6 µM] | fluorescence, % of fluorescent control [13] -0.0149% [at 18.6 µM] | fluorescence, % of fluorescein control [14] -0.0053% [at 18.6 µM] | fluorescence, % of fluorescent control [15] -0.0452% [at 18.6 µM]
active: Potency [1] 0.902 µM | Potency [19] 3.59 µM | Potency [3] 0.101 µM

C[C@]12CC[C@H]3C(=CCc4cc(O)ccc43)[C@@H]1CCC2=O
inactive: Potency [1] | Potency [2] | Potency [4] | Potency [5] | Potency [7] | Potency [8] | Potency [9] | Potency [10] | Potency [11] | Potency [12] | Potency [13] | Potency [14] | Potency [15]
active: Potency [3] 19.3 µM | Potency [18] 11 µM

Cc1occc1SSc1ccoc1C
inactive: Potency [1] | Potency [2] | Potency [17] | Potency [3] | Potency [4] | Potency [5] | Potency [6] | Potency [7] | Potency [8] | Potency [9] | Potency [11] | Potency [12] | Potency [13] | Potency [14] | Potency [15] | Potency [16]

C[C@@H]1CC[C@H]2C(C)(C)[C@H]3C[C@@]12CC[C@@]3(C)O
active: Potency [3] 61 µM
inactive: Potency [1] | Potency [2] | Potency [19] | Potency [4] | Potency [6] | Potency [7] | Potency [8] | Potency [9] | Potency [10] | Potency [11] | Potency [12] | Potency [13] | Potency [14] | Potency [15]

COC(=O)C1=C(C)NC(C)=C(C(=O)OCCCN2CCC(c3ccccc3)(c3ccccc3)CC2)C1c1cccc([N+](=O)[O-])c1 (stereo unspecified)
inactive: Potency [17] | Potency [4] | Potency [5] | Potency [6] | Potency [7] | Potency [8] | Potency [9] | Potency [11] | Potency [12] | Potency [13] | Potency [14] | Potency [15]
active: Potency [2] 26.6 µM | Potency [19] 23.7 µM

C[C@H]1O[C@@H](O[C@H]2[C@@H](O)C[C@H](O[C@H]3[C@@H](O)C[C@H](O[C@H]4CC[C@@]5(C)[C@H](CC[C@@H]6[C@@H]5C[C@@H](O)[C@]5(C)[C@@H](C7=CC(=O)OC7)CC[C@]65O)C4)O[C@@H]3C)O[C@@H]2C)C[C@H](O)[C@@H]1O
inactive: Potency [17] | Potency [4] | Potency [5] | Potency [7] | Potency [8] | Potency [9] | Potency [11] | Potency [12] | Potency [13] | Potency [14] | Potency [15] | Potency [16]
active: Potency [2] 94.4 nM and 13.7 nM and 30.3 nM | Potency [19] 168 nM and 48.6 nM and 42.8 nM | Potency [3] 298 nM and 1.37 µM and 604 nM

S=C(SSSSSSC(=S)N1CCCCC1)N1CCCCC1
inactive: Potency [2] | Potency [17] | fluorescence, relative to Rose Bengal [4] -0.0183% [at 18.6 µM] | fluorescence, % of fluorescein control [5] -0.0182% [at 18.6 µM] | fluorescence, % of fluorescent control [7] 0.199% [at 18.6 µM] | fluorescence, % of fluorescent control [9] -0.263% [at 18.6 µM] | fluorescence, % of fluorescent control [11] 0.0303% [at 18.6 µM] | fluorescence, % of Rose Bengal [12] -0.0342% [at 18.6 µM] | fluorescence, % of fluorescent control [13] -0.225% [at 18.6 µM] | fluorescence, % of fluorescein control [14] -0.0879% [at 18.6 µM] | fluorescence, % of fluorescent control [15] 0.0837% [at 18.6 µM] | Potency [16]
